Data on 7 sequences can be found in publication PMC11006913.

What all share (assay): PBM; 200 nM protein, PBS
Conditions in all cases: dsDNA, one strand shown

In experiment [1] the target is NKX2-5 (Homo sapiens, UniProt P52952 125-210, R139K).
Experiment [2] addresses T1, NKX2-4 (Homo sapiens, UniProt Q9H2Z4 175-261, P217L).
T1 sequence: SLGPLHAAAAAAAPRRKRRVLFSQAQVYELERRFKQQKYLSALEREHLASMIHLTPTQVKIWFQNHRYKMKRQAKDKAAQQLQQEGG

Experiment [3] addresses T2, NKX2-4 (Homo sapiens, UniProt Q9H2Z4 175-261, T231S).
T2 sequence: T1 sequence with L43P, T57S

In experiment [4] the target is T3, NKX2-4 (Homo sapiens, UniProt Q9H2Z4 175-261).
T3 sequence: T1 sequence with L43P

The target of experiment [5] is T4, NKX2-6 (Homo sapiens, UniProt A6NCS4 118-204, R150C).
T4 sequence: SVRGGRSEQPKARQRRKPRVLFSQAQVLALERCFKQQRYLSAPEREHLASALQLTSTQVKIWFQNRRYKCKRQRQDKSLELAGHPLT

The target in experiment [6] is T5, NKX2-6 (Homo sapiens, UniProt A6NCS4 118-204).
T5 sequence: T4 sequence with C33R

Experiment [7] deals with T6, NKX2-4 (Homo sapiens, UniProt Q9H2Z4 175-261, R246Q).
T6 sequence: T1 sequence with L43P, R72Q

Experiment [8] addresses T7, NKX2-6 (Homo sapiens, UniProt A6NCS4 118-204, F151L).
T7 sequence: T4 sequence with C33R, F34L

Experiment [9] has as its target NKX3-2 (Homo sapiens, UniProt P78367 192-278, P234S).
In experiment [10] the target is NKX2-5 (Homo sapiens, UniProt P52952 125-210).
NKX2-5 (Homo sapiens, UniProt P52952 125-210), sequence (P52952 125-210): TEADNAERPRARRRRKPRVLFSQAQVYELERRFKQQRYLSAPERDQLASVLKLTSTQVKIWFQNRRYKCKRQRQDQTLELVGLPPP
Experiment [11] concerns the target NKX3-2 (Homo sapiens, UniProt P78367 192-278).
Experiment [12] has as its target HOXB4 (Homo sapiens, UniProt P17483 148-234).
Experiment [13] has as its target HOXB6 (Homo sapiens, UniProt P17509 132-218, K202E).
In experiment [14] the target is HOXB4 (Homo sapiens, UniProt P17483 148-234, V174I).
HOXB4 (Homo sapiens, UniProt P17483 148-234, V174I), sequence (P17483 148-234 V174I): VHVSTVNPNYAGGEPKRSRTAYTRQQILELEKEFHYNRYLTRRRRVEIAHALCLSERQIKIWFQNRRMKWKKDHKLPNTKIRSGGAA

Positions count from the first letter of the chain named.

NKX2-5 (Homo sapiens, UniProt P52952 125-210, R139K), sequence (P52952 125-210 R139K): as the sequence (P52952 125-210) above, with R15K counted along it
NKX3-2 (Homo sapiens, UniProt P78367 192-278), sequence (P78367 192-278): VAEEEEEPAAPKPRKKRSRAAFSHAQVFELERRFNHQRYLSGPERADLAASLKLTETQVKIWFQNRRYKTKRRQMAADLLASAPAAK
NKX3-2 (Homo sapiens, UniProt P78367 192-278, P234S), sequence (P78367 192-278 P234S): as the sequence (P78367 192-278) above, with P43S counted along it
HOXB4 (Homo sapiens, UniProt P17483 148-234), sequence (P17483 148-234): as the sequence (P17483 148-234 V174I) above, with I27V counted along it
HOXB6, sequence (P17509 132-218 K202E): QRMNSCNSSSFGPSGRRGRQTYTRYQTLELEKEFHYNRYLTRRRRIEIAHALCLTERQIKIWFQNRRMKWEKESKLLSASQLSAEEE

CACTTTAA: the binding signal in [1] is 12.4 upbm affinity estimate (log intensity, higher = more binding, comparable within an allelic series); in experiment [2], 12.5 upbm affinity estimate (log intensity, higher = more binding, comparable within an allelic series); in experiment [3], 12.9 upbm affinity estimate (log intensity, higher = more binding, comparable within an allelic series); in experiment [4], 12.3 upbm affinity estimate (log intensity, higher = more binding, comparable within an allelic series); in [5], 11.7 upbm affinity estimate (log intensity, higher = more binding, comparable within an allelic series); in experiment [6], 13.4 upbm affinity estimate (log intensity, higher = more binding, comparable within an allelic series). For the same sequence, the binding signal was 13 upbm affinity estimate (log intensity, higher = more binding, comparable within an allelic series) in experiment [7]; 10.7 upbm affinity estimate (log intensity, higher = more binding, comparable within an allelic series) in experiment [8]; 12.5 upbm affinity estimate (log intensity, higher = more binding, comparable within an allelic series) in experiment [9]; 12.4 upbm affinity estimate (log intensity, higher = more binding, comparable within an allelic series) in [10]; 12.6 upbm affinity estimate (log intensity, higher = more binding, comparable within an allelic series) in experiment [11].

ATTAAGTG: the binding signal in experiment [1] is 12.7 upbm affinity estimate (log intensity, higher = more binding, comparable within an allelic series); in [2], 12.5 upbm affinity estimate (log intensity, higher = more binding, comparable within an allelic series); in [3], 12.9 upbm affinity estimate (log intensity, higher = more binding, comparable within an allelic series); in [4], 12.4 upbm affinity estimate (log intensity, higher = more binding, comparable within an allelic series); in experiment [5], 11.8 upbm affinity estimate (log intensity, higher = more binding, comparable within an allelic series); in [6] it was 13.7 upbm affinity estimate (log intensity, higher = more binding, comparable within an allelic series). Moreover, the binding signal in [7] was 13 upbm affinity estimate (log intensity, higher = more binding, comparable within an allelic series); in experiment [8], 11 upbm affinity estimate (log intensity, higher = more binding, comparable within an allelic series); in experiment [9] it was 12.7 upbm affinity estimate (log intensity, higher = more binding, comparable within an allelic series); in experiment [10], 12.6 upbm affinity estimate (log intensity, higher = more binding, comparable within an allelic series); in experiment [11] it was 12.8 upbm affinity estimate (log intensity, higher = more binding, comparable within an allelic series).

For CGGACCCG, the binding signal was 8.84 upbm affinity estimate (log intensity, higher = more binding, comparable within an allelic series) in [1]; 8.04 upbm affinity estimate (log intensity, higher = more binding, comparable within an allelic series) in experiment [12]; 8.97 upbm affinity estimate (log intensity, higher = more binding, comparable within an allelic series) in experiment [13]; 7.9 upbm affinity estimate (log intensity, higher = more binding, comparable within an allelic series) in [14]; 8.79 upbm affinity estimate (log intensity, higher = more binding, comparable within an allelic series) in [10].

Take ACCACTTA: the binding signal was 13.2 upbm affinity estimate (log intensity, higher = more binding, comparable within an allelic series) in experiment [1]; 12.7 upbm affinity estimate (log intensity, higher = more binding, comparable within an allelic series) in experiment [2]; 13.1 upbm affinity estimate (log intensity, higher = more binding, comparable within an allelic series) in [3]; 12.6 upbm affinity estimate (log intensity, higher = more binding, comparable within an allelic series) in experiment [4]; 12.3 upbm affinity estimate (log intensity, higher = more binding, comparable within an allelic series) in [5]; 14 upbm affinity estimate (log intensity, higher = more binding, comparable within an allelic series) in experiment [6]. The binding signal was 13.2 upbm affinity estimate (log intensity, higher = more binding, comparable within an allelic series) in experiment [7]; 11.4 upbm affinity estimate (log intensity, higher = more binding, comparable within an allelic series) in experiment [8]; 13.3 upbm affinity estimate (log intensity, higher = more binding, comparable within an allelic series) in experiment [9]; 13.1 upbm affinity estimate (log intensity, higher = more binding, comparable within an allelic series) in [10]; 13.3 upbm affinity estimate (log intensity, higher = more binding, comparable within an allelic series) in experiment [11].

Turning to ACGGCTGG, the binding signal in [1] was 8.82 upbm affinity estimate (log intensity, higher = more binding, comparable within an allelic series); in experiment [12] it was 7.57 upbm affinity estimate (log intensity, higher = more binding, comparable within an allelic series); in experiment [14] it was 7.93 upbm affinity estimate (log intensity, higher = more binding, comparable within an allelic series); in experiment [10] it was 8.82 upbm affinity estimate (log intensity, higher = more binding, comparable within an allelic series).

Turning to CTACTTAA, the binding signal was 12.4 upbm affinity estimate (log intensity, higher = more binding, comparable within an allelic series) in experiment [1]; 12.5 upbm affinity estimate (log intensity, higher = more binding, comparable within an allelic series) in experiment [2]; 12.9 upbm affinity estimate (log intensity, higher = more binding, comparable within an allelic series) in experiment [3]; 12.4 upbm affinity estimate (log intensity, higher = more binding, comparable within an allelic series) in [4]; 11.5 upbm affinity estimate (log intensity, higher = more binding, comparable within an allelic series) in experiment [5]; 13.6 upbm affinity estimate (log intensity, higher = more binding, comparable within an allelic series) in [6]. Moreover, the binding signal in experiment [7] is 13 upbm affinity estimate (log intensity, higher = more binding, comparable within an allelic series); in [8] it was 10.6 upbm affinity estimate (log intensity, higher = more binding, comparable within an allelic series); in experiment [10], 12.3 upbm affinity estimate (log intensity, higher = more binding, comparable within an allelic series).

For AAGTGGCT, the binding signal in experiment [1] is 12.5 upbm affinity estimate (log intensity, higher = more binding, comparable within an allelic series); in [2] it was 12.5 upbm affinity estimate (log intensity, higher = more binding, comparable within an allelic series); in [3] it was 12.9 upbm affinity estimate (log intensity, higher = more binding, comparable within an allelic series); in experiment [4], 12.4 upbm affinity estimate (log intensity, higher = more binding, comparable within an allelic series); in experiment [5], 11.8 upbm affinity estimate (log intensity, higher = more binding, comparable within an allelic series); in [6], 13.4 upbm affinity estimate (log intensity, higher = more binding, comparable within an allelic series). Besides, the binding signal was 13 upbm affinity estimate (log intensity, higher = more binding, comparable within an allelic series) in experiment [7]; 10.6 upbm affinity estimate (log intensity, higher = more binding, comparable within an allelic series) in experiment [8]; 12.8 upbm affinity estimate (log intensity, higher = more binding, comparable within an allelic series) in experiment [9]; 12.4 upbm affinity estimate (log intensity, higher = more binding, comparable within an allelic series) in experiment [10]; 12.9 upbm affinity estimate (log intensity, higher = more binding, comparable within an allelic series) in experiment [11].
